Test results taken from PubChem BioAssay (NCI).
This is part of a sample that, as a whole, favours compounds with a hit. Of some 83,000 tested, about 20% had one in any assay.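 Single-dose data. Exposure time 48 hours. Values below 10 considered active.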 A number with no mark means an inactive call. The source made the active and inactive calls.

What was measured:
Test in all cases: NCI-60 one-dose screen, 48 h (100 = growth as untreated, 0 = no growth, -100 = all killed)
Conditions in all cases: 10 µM unless noted
[1] = test system: HCT-15 colon
[2] = test system: HT29 colon
[3] = test system: SNB-75 CNS
[4] = test system: SNB-19 CNS
[5] = test system: U251 CNS
[6] = test system: PC-3 prostate
[7] = test system: SK-MEL-5 melanoma
[8] = test system: UACC-62 melanoma
[9] = test system: SK-MEL-28 melanoma
[10] = test system: LOX IMVI melanoma

SMILES | growth [1] | growth [2] | growth [3] | growth [4] | growth [5] | growth [6] | growth [7] | growth [8] | growth [9] | growth [10]
Oc1[nH]c2ccccc2c1/C=c1/ccc2c(c1)N=C(c1ccc(C(F)(F)F)cc1)N=2 | 44.5% | 37.9% | 48.7% | 61.6% | 32.5% | 32.5% | 69.9% | 47.2% | 52.8% | –
O=C(c1ccc(C(F)(F)F)c(Cl)c1)N(Cc1ccc(Cl)cc1)c1ccc(-c2cc(C(F)(F)F)[nH]n2)c(O)c1 | 7.04% (active) | 5.34% (active) | 10.3% | 26.2% | 4.18% (active) | 11.2% | -42.9% (active) | 14.5% | 30.8% | 4.7% (active)
CCOC(=O)c1ccc(NC(=O)NC2=NCCS2)cc1 | 59.3% | 106% | 21.5% | 54.3% | 26.6% | 16% | 75.9% | 78.9% | 87.3% | –
COc1cc(NCCCCC(C)N)c2nccc(C)c2c1 (stereo not given) | 93.9% | 76.3% | 72% | 94.6% | 93% | 66% | 87.7% | 91.1% | 99.3% | 92.7%
C=CC[C@]1(O)CC[C@H]2[C@@H]3CCc4cc(O)ccc4[C@H]3CC[C@@]21C | 81.4% | 91.2% | 75.7% | 94.4% | 93.4% | 85.6% | 99.6% | 89.4% | 101% | 92.6%
Cc1ccc(-c2cnc3sc4ccc(Cl)cc4n23)cc1 | 100% | 99.8% | 93.9% | 96.4% | 105% | 82.6% | 95.6% | 87.9% | 109% | –
COc1cc(/C=C2\C(=O)Nc3ccc(N(C)C)cc32)cc(OC)c1OC | 17% | 9.36% (active) | -17.1% (active) | 36.2% | 11.4% | 35% | 21.5% | -0.443% (active) | 43.4% | –
COc1ccccc1NC(=O)OCC12COCN1COC2 | 97.2% | 109% | 97.6% | 94.4% | 91.1% | 101% | 99.5% | 99.7% | 108% | –
C=CCn1c(SCC(=O)Nc2ccc(/C(C)=N\O)cc2)nnc1-c1cc(-c2ccc(Cl)cc2)nc2ccccc12 | 25.1% | 24.7% | 40.9% | 49.4% | 25.8% | 22.9% | 33.9% | 25.5% | 45.3% | -66.6% (active)
CCCC(CCC)NCC(O)c1cc(-c2ccc(C(F)(F)F)cc2)nc(C(F)(F)F)c1 (stereo not given) | -62.4% (active) | -74% (active) | -3.88% (active) | 8.92% (active) | -96.6% (active) | -47.3% (active) | -94% (active) | -68.1% (active) | -41.9% (active) | –
O=C(CI)NCCNc1cccc2c(S(=O)(=O)O)cccc12 | 98.6% | 110% | 96.9% | 89.7% | 105% | 102% | 99.6% | 89.5% | 106% | 103%
Cc1cc(NC(=O)c2ccc(N)cc2)ccc1N=Nc1ccc2cc(S(=O)(=O)O)cc(S(=O)(=O)O)c2c1 | 104% | 99% | 101% | 129% | 92.9% | 85.6% | 111% | 114% | 117% | –
O=C1OCC2=C1C(c1ccc(Cl)c(Cl)c1)c1cc3c(cc1N2CCO)CCC3 (stereo not given) | 13.4% | 3.94% (active) | 18% | 32.5% | 16% | 25.5% | 30% | 13.7% | 47.3% | –
COc1ccc(/C=C(/C(=O)N2CCN(c3ccccc3)CC2)c2cc(OC)c(OC)c(OC)c2)cc1N | 14.6% | 7.35% (active) | 53.3% | 24.5% | 14.5% | 26.7% | 7.37% (active) | 27.9% | 64% | 27.2%
O=C(Nc1ccc2ncnc(Nc3ccc(F)c(Cl)c3)c2c1)c1cccs1 | 51% | 58.7% | 50.5% | 68.9% | 54.7% | 62.8% | 67.1% | 56.4% | 65.8% | –
Nc1nc(N)c2cc(Sc3ccc(Cl)cc3)ccc2n1 | 20.5% | 14.8% | 48.2% | 40% | 24.7% | 25.2% | 17.8% | 24.4% | 54% | –
CC(=O)O[C@H]1[C@H](CC#CC#CC[C@@H]2C[C@]3(C)[C@H]4CC=C5[C@H]6[C@@H](C)[C@H](C)CC[C@]6(C(=O)NCCN(CCN)CCN)CC[C@@]5(C)[C@]4(C)CC[C@H]3C(C)(C)[C@H]2OC(C)=O)C[C@]2(C)[C@H]3CC=C4[C@H]5[C@@H](C)[C@H](C)CC[C@]5(C(=O)NCCN(CCN)CCN)CC[C@@]4(C)[C@]3(C)CC[C@H]2C1(C)C | 26.8% | 58.1% | 68.1% | 31.9% | 36.2% | 51.7% | 92.2% | 40.9% | 85% | 50.9%
CC1=NOCC(=O)N1 | 102% | 101% | 85.3% | 95.6% | 94.7% | 95.2% | 99.7% | 102% | 99.4% | 89.1%
CC(C)(C)NC(=O)C(OC(=O)C1CCc2cc(F)ccc2O1)c1ccccc1Cl (stereo not given) | 98.7% | 103% | 83.3% | 97.1% | 102% | 92.4% | 94.5% | 87.6% | 108% | –
COc1ccc(C(=O)/C=C/c2cn(-c3ccccc3)nc2-c2cccc(Nc3ccnc4cc(Cl)ccc34)c2)cc1 | 101% | 104% | 99.5% | 93.2% | 94.9% | 87.4% | 88.4% | 89.9% | 95.3% | –
N#Cc1c(N)c(C(=O)c2ccc3c(c2)OCCO3)n2c1CCCC2 | 20.9% | 5.44% (active) | -1.33% (active) | 53.7% | 15.4% | 23% | 22.8% | 38% | 44% | 32.2%
Cc1[nH]n(C(=O)c2ccncc2)c(=O)c1N=Nc1ccc(O)c(C(=O)O)c1 | 112% | 115% | 89.9% | 116% | 119% | 102% | 106% | 96.2% | 109% | 75.7%
N=C(N)c1ccc(-c2ccc(-c3cc(Cl)cc(Cl)c3)o2)nc1 | -67.1% (active) | -81.7% (active) | -90.7% (active) | -75.6% (active) | -88.3% (active) | -29.7% (active) | 34.7% | -86.2% (active) | -79.2% (active) | -86.7% (active)
Cc1c(O)c(=O)n(-c2ccccc2)n1C | 92.7% | 103% | 98.3% | 106% | 105% | 92% | 110% | 98.7% | 111% | –
Fc1cc(-c2nnc3sc(-c4ccc(Cl)cc4)nn23)c(Cl)cc1Cl | 96.5% | 90.6% | 75.5% | 96.6% | 91.7% | 102% | 85.6% | 90.4% | 84.4% | –
CCN(CC)c1ccc2nc3c4ccccc4c(=O)cc-3n(-c3ccccc3)c2c1 | 5.16% (active) | 6.55% (active) | -2.25% (active) | 23.6% | 18.9% | 6.03% (active) | -98.1% (active) | -8.44% (active) | 9.68% (active) | –
NC(N)=N/N=C\c1cccc(OCc2ccccc2)c1 | 45% | 1.4% (active) | 63.8% | 83.2% | 23.3% | 71.5% | 33% | 84.9% | 86% | 51%
CN(C)CCOc1nc2c3cccnc3cc(-c3cccc(Cl)c3)c2c2ncccc12 | -10.9% (active) | 1.5% (active) | 38.2% | 26.4% | 11.2% | 22.4% | 1.23% (active) | -75.6% (active) | -81.6% (active) | -94.5% (active)
